Source: PubChem BioAssay
For some assays here: Measured potencies and affinities stand elsewhere. Active and inactive are the calls of the source. Unless noted, the rule behind the calls is not given here.

Target: Protein kinase 7 (PK7), Plasmodium falciparum 3D7 (PF3D7_0213400) (UniProt Q7YTF7)
Test: inhibition of Plasmodium PK7 catalytic activity – biochemical, TCAMS antimalarial set, Kinase-Glo luminescence (AID 1159587)
Conditions: recombinant PfPK7, Kinase-Glo ATP depletion luminescence

Chain of Protein kinase 7 (PK7), Plasmodium falciparum 3D7 (PF3D7_0213400) (Q7YTF7 1-343): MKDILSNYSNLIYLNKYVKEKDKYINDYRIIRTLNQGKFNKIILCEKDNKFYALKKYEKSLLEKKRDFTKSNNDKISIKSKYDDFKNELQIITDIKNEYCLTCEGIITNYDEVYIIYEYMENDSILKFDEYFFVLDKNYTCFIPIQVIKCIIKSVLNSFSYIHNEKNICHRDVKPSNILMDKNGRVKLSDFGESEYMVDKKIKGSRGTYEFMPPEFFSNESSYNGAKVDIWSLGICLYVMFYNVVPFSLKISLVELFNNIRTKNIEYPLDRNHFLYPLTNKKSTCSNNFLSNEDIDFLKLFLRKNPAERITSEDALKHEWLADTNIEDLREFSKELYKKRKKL

outcome, inactive:
CCCc1cc(Cc2cnc(N)nc2N)ccc1OCCCCCC(=O)O
CC(C)(C)c1nn(-c2ccc(Cl)cc2)c2[nH]c(=O)c(CNC3CCCC3)cc12
O=C(c1ccco1)N1CCN(c2nc(-c3ccc(Cl)cc3)nc3ccccc23)CC1
CC(C)CCN1CCC(Oc2ccc(NC(=O)c3ccccc3)cc2Cl)CC1
COc1cccc(-c2nn(C)c3sc(C(=O)Nc4cccnc4)cc23)c1
Cc1cccc(C)c1C1CCN(C2CCC(NC(=O)/C=C/c3ccccc3)CC2)CC1 (stereo not given)
Cc1ccnc(Nc2nc(-c3ccccn3)cs2)c1
NC1=NC2(CCCCC2)N(OCCCOc2cc(Cl)c(Cl)cc2Cl)C(N)=N1
O=C(NCc1ccc(Cl)cc1)c1ccc(CN2CCCN(Cc3cccc(O)c3)CC2)cc1
CS(=O)(=O)NCCCNCc1ccc(-c2ccc(-c3nc4ccc(C(F)(F)F)cc4[nH]3)s2)cc1
CNC(=S)NCc1cnc2ccccn12
Cn1cnc2nc(NCCc3ccccc3)nc(NCc3cccc4ccccc34)c21
CCOC(=O)c1cn(CC)c2cc(N(C)CCc3ccc(OC)c(OC)c3)c(F)cc2c1=O
Cc1cccc2[nH]c(-c3ccc(-c4cccc(CNCc5cnn(-c6ccccc6)n5)c4)s3)nc12
N=c1c2c(n(Cc3cccc(Cl)c3)c3c1CCC3)CCCC2
O=C(Nc1ccccc1Br)N[C@@H]1CCN(c2ccnc3ccccc23)C1
Cc1[nH]c(C)c(-c2ccc(-c3ccccc3F)nc2)c(=O)c1Br
CC(=O)c1c(Cc2cccc(C(F)(F)F)c2)c[nH]c1C
Cc1cc(NC2CCN(CC3CCCCC3)C2)nc(Nc2ccc(Br)cc2)n1 (stereo not given)
Cc1cccc2c(CON3C(N)=NC(N)=NC3(C)C)cccc12
CCC(CC)(Cc1ccccc1)NC(=O)[C@H](Cc1ccc(OC)c(OC)c1)Nc1ccc(C#N)c2ccccc12
O=C(C=Cc1ccc(Cl)c(Cl)c1)NCCCCCN1CCC(CCNC(=O)/C=C/c2ccccc2)CC1
O=C(Nc1cccc(C(F)(F)F)c1)c1cccc(S(=O)(=O)NC2CCCN(CC3CCCCC3)C2)c1 (stereo not given)
Cc1cc(NC(=O)c2cc(Br)ccc2Cl)n(-c2nc(C)c(C)c(=O)[nH]2)n1
CN(C(=O)/C=C/c1ccccc1F)C1CCN(CCCCCNC(=O)/C=C/c2ccc(Cl)c(Cl)c2)CC1
CC1CN(Cc2ccc(-c3cccc(-c4nc5ccc(F)cc5[nH]4)c3)cc2)CC(C)O1 (stereo not given)
CC(C)C[C@@H](CNC[C@H](CC(C)C)NC(=O)OC(C)(C)C)NC(=O)OC(C)(C)C
CCNC(=O)N[C@@H]1CN[C@@H](C#Cc2cc3c(Nc4ccc(OCc5cccc(F)c5)c(Cl)c4)ncnc3s2)C1
CC(C)N1CCN(C(CN2CCN(CCCOc3ccc4ccccc4c3)CC2)c2ccc(F)cc2)CC1 (stereo not given)
CN(C)C(=NCCCCCCN=C(NC(N)=NCc1ccc(Cl)c(Cl)c1)N(C)C)NC(N)=NCc1ccc(Cl)c(Cl)c1
CCn1c2ccccc2c2cc(C=NNc3cc(C)nc4ccccc34)ccc21
CS(=O)(=O)CCN(CCS(C)(=O)=O)Cc1ccc(-c2ccc3ncnc(Nc4ccc(OCc5cccc(F)c5)c(Cl)c4)c3c2)o1
O=C(NC1CCCC1)c1ccc(N2CCC(NCc3cc4cc(Cl)ccc4[nH]3)CC2)cc1
COc1ccccc1C1CCN(CCN2CCC(NC(=O)c3ccc(-c4ccc(C#N)cc4)cc3)CC2)CC1
O=C(NC1CCN(Cc2ccc(F)cc2)CC1)c1ccc(-c2cccc(C(F)(F)F)c2)s1
O=C(Nc1ccc(Br)cc1)N(CCN1CCOCC1)CC(O)COc1ccc(Cl)c(F)c1 (stereo not given)
NC(=O)c1ccc(NCC(=O)Nc2cccc(-c3cccc(-c4nc5ccc(C(F)(F)F)cc5[nH]4)c3)c2)cc1
CC(=O)Nc1cccc(-c2cn(-c3ccc(OCc4cccc(F)c4)c(Cl)c3)c3ncncc23)c1
CCCc1ccc(NC(=O)c2ccc(CN3CCCN(Cc4cccc(O)c4)CC3)cc2)cc1
Cc1ccc(C)c(NC(=O)Nc2ccc(Nc3nc(C)cc(N4CCOCC4)n3)cc2)c1

Target: Calcium-dependent protein kinase 4 (Plasmodium falciparum (isolate 3D7)) (UniProt Q8IBS5)
Sequence (Q8IBS5 whole entry, looked up): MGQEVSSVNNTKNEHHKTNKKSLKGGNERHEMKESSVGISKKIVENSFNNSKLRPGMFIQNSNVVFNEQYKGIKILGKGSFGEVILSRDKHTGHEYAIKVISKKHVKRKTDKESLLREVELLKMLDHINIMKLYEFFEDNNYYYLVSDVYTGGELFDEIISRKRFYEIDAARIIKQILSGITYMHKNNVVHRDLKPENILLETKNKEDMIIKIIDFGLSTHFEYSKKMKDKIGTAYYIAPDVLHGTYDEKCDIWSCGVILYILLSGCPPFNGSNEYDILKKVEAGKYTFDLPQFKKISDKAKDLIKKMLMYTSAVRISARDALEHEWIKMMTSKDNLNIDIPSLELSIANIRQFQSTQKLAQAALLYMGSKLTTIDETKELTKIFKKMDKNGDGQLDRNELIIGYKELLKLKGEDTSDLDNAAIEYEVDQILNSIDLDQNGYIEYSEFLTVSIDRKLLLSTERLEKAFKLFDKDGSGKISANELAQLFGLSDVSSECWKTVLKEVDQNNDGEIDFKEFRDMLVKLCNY
Test: PfCDPK4 kinase inhibitors, biochemical, TCAMS library (AID 1159588; cut-off not given, nearly all actives have IC50 up to about 0.91 µM)
Conditions: recombinant PfCDPK4, Kinase-Glo ATP depletion luminescence

outcome, inactive:
CCCc1cc(Cc2cnc(N)nc2N)ccc1OCCCCCC(=O)O
CC(C)(C)c1nn(-c2ccc(Cl)cc2)c2[nH]c(=O)c(CNC3CCCC3)cc12
O=C(c1ccco1)N1CCN(c2nc(-c3ccc(Cl)cc3)nc3ccccc23)CC1
CC(C)CCN1CCC(Oc2ccc(NC(=O)c3ccccc3)cc2Cl)CC1
COc1cccc(-c2nn(C)c3sc(C(=O)Nc4cccnc4)cc23)c1
Cc1cccc(C)c1C1CCN(C2CCC(NC(=O)/C=C/c3ccccc3)CC2)CC1 (stereo not given)
Cc1ccnc(Nc2nc(-c3ccccn3)cs2)c1
NC1=NC2(CCCCC2)N(OCCCOc2cc(Cl)c(Cl)cc2Cl)C(N)=N1
O=C(NCc1ccc(Cl)cc1)c1ccc(CN2CCCN(Cc3cccc(O)c3)CC2)cc1
CS(=O)(=O)NCCCNCc1ccc(-c2ccc(-c3nc4ccc(C(F)(F)F)cc4[nH]3)s2)cc1
CNC(=S)NCc1cnc2ccccn12
Cn1cnc2nc(NCCc3ccccc3)nc(NCc3cccc4ccccc34)c21
CCOC(=O)c1cn(CC)c2cc(N(C)CCc3ccc(OC)c(OC)c3)c(F)cc2c1=O
Cc1cccc2[nH]c(-c3ccc(-c4cccc(CNCc5cnn(-c6ccccc6)n5)c4)s3)nc12
N=c1c2c(n(Cc3cccc(Cl)c3)c3c1CCC3)CCCC2
O=C(Nc1ccccc1Br)N[C@@H]1CCN(c2ccnc3ccccc23)C1
Cc1[nH]c(C)c(-c2ccc(-c3ccccc3F)nc2)c(=O)c1Br
CC(=O)c1c(Cc2cccc(C(F)(F)F)c2)c[nH]c1C
Cc1cc(NC2CCN(CC3CCCCC3)C2)nc(Nc2ccc(Br)cc2)n1 (stereo not given)
Cc1cccc2c(CON3C(N)=NC(N)=NC3(C)C)cccc12
CCC(CC)(Cc1ccccc1)NC(=O)[C@H](Cc1ccc(OC)c(OC)c1)Nc1ccc(C#N)c2ccccc12
O=C(C=Cc1ccc(Cl)c(Cl)c1)NCCCCCN1CCC(CCNC(=O)/C=C/c2ccccc2)CC1
O=C(Nc1cccc(C(F)(F)F)c1)c1cccc(S(=O)(=O)NC2CCCN(CC3CCCCC3)C2)c1 (stereo not given)
Cc1cc(NC(=O)c2cc(Br)ccc2Cl)n(-c2nc(C)c(C)c(=O)[nH]2)n1
CN(C(=O)/C=C/c1ccccc1F)C1CCN(CCCCCNC(=O)/C=C/c2ccc(Cl)c(Cl)c2)CC1
CC1CN(Cc2ccc(-c3cccc(-c4nc5ccc(F)cc5[nH]4)c3)cc2)CC(C)O1 (stereo not given)
CC(C)C[C@@H](CNC[C@H](CC(C)C)NC(=O)OC(C)(C)C)NC(=O)OC(C)(C)C
CCNC(=O)N[C@@H]1CN[C@@H](C#Cc2cc3c(Nc4ccc(OCc5cccc(F)c5)c(Cl)c4)ncnc3s2)C1
CC(C)N1CCN(C(CN2CCN(CCCOc3ccc4ccccc4c3)CC2)c2ccc(F)cc2)CC1 (stereo not given)
CN(C)C(=NCCCCCCN=C(NC(N)=NCc1ccc(Cl)c(Cl)c1)N(C)C)NC(N)=NCc1ccc(Cl)c(Cl)c1
CCn1c2ccccc2c2cc(C=NNc3cc(C)nc4ccccc34)ccc21
CS(=O)(=O)CCN(CCS(C)(=O)=O)Cc1ccc(-c2ccc3ncnc(Nc4ccc(OCc5cccc(F)c5)c(Cl)c4)c3c2)o1
O=C(NC1CCCC1)c1ccc(N2CCC(NCc3cc4cc(Cl)ccc4[nH]3)CC2)cc1
COc1ccccc1C1CCN(CCN2CCC(NC(=O)c3ccc(-c4ccc(C#N)cc4)cc3)CC2)CC1
O=C(NC1CCN(Cc2ccc(F)cc2)CC1)c1ccc(-c2cccc(C(F)(F)F)c2)s1
O=C(Nc1ccc(Br)cc1)N(CCN1CCOCC1)CC(O)COc1ccc(Cl)c(F)c1 (stereo not given)
NC(=O)c1ccc(NCC(=O)Nc2cccc(-c3cccc(-c4nc5ccc(C(F)(F)F)cc5[nH]4)c3)c2)cc1
CC(=O)Nc1cccc(-c2cn(-c3ccc(OCc4cccc(F)c4)c(Cl)c3)c3ncncc23)c1
CCCc1ccc(NC(=O)c2ccc(CN3CCCN(Cc4cccc(O)c4)CC3)cc2)cc1
Cc1ccc(C)c(NC(=O)Nc2ccc(Nc3nc(C)cc(N4CCOCC4)n3)cc2)c1
